From ChEMBL document CHEMBL3988442, “University of Dundee, Small-Polar-MMV Screening Library” (2021) come the findings set out here.

SMILES strings stand for the structures. For some of these results: Entries with a potency or affinity are not part of this list.

Set-up in all cases: scale not given: direction of the effect not stated beside the values
Test [1] deals with Protein translocase subunit SecA (Escherichia coli (strain K12)) (UniProt P10408). Put plainly: Assay to Identify E. coli SecA ATPase Inhibitors. To be noted: 30 µM. The test is classed as functional.
Chain of Protein translocase subunit SecA (Escherichia coli (strain K12)) (P10408 whole entry): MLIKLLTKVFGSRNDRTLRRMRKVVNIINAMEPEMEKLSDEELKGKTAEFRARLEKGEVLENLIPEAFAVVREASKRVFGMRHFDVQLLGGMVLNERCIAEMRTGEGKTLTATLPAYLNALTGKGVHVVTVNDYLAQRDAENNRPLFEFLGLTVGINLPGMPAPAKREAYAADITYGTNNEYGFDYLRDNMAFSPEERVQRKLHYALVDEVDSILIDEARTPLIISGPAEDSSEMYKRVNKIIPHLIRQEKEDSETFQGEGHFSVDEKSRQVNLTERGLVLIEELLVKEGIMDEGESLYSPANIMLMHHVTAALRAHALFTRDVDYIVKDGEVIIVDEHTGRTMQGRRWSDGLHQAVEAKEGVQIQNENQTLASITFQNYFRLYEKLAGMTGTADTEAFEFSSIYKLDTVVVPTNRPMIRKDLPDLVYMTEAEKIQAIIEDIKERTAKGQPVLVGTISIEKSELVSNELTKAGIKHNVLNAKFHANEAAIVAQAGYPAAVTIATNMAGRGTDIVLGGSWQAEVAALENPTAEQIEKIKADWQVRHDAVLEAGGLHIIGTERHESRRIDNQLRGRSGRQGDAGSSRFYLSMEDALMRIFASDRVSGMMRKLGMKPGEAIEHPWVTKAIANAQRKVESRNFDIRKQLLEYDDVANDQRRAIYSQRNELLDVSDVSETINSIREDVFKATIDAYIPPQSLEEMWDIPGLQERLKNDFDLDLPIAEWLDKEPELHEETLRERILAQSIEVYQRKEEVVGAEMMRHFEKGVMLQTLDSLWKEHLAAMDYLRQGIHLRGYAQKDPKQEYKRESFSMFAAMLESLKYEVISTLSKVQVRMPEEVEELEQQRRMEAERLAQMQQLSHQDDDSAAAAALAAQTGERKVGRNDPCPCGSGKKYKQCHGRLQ
Test [2] addresses T1, Ubiquitin-activating enzyme e1, putative (Leishmania donovani (strain BPK282A1)) (UniProt E9BSI1).
T1 sequence (whole entry): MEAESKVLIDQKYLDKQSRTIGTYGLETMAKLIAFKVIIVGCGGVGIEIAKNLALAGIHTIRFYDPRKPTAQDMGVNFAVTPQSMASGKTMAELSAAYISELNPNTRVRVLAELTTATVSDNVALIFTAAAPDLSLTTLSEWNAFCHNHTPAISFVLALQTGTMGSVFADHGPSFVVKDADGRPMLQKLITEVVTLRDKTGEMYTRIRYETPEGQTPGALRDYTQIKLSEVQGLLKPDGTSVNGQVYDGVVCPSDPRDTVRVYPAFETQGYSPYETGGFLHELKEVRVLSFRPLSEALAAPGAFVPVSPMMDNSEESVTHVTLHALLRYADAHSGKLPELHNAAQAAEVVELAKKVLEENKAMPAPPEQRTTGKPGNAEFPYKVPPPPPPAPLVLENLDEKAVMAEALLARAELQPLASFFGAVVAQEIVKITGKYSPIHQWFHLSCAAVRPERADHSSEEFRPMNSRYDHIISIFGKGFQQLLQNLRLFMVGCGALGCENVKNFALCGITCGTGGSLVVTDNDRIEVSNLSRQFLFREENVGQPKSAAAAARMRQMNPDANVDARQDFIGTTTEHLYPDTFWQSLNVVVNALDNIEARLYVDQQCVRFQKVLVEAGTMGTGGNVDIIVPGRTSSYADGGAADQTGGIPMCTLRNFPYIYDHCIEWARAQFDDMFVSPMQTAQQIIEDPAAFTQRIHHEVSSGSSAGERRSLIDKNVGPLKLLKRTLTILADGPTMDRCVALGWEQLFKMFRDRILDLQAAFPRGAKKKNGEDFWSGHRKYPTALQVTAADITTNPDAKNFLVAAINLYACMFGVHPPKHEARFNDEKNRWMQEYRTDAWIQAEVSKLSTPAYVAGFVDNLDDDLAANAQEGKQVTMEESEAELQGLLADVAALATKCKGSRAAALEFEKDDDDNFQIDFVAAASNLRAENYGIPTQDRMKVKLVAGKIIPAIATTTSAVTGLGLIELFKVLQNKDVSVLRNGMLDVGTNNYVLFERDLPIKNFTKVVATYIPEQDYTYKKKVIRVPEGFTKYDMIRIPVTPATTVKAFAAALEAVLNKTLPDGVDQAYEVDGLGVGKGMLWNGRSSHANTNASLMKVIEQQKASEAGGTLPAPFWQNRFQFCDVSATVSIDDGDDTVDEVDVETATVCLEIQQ
In words: Leishmania donovani Ubiquitin Activating Enzyme (LdE1). To be noted: 30 µM. The test is classed as functional.

Test [3] concerns the target AMP-activated protein kinase, AMPK (Homo sapiens) (UniProt P54646+O43741+P54619+Q9UGJ0+Q9Y478+Q13131+Q9UGI9). Put plainly: AMP-dependent Kinase enzyme assay. An in vitro enzyme assay that detects ADP turnover that is directly proportional to AMPK activity. This uses naive AMPK that is activated during the assay with MK-8722. The test is classed as functional. To be noted: 30 µM.

For test [4], the target named is Sialic acid-binding Ig-like lectin 9 (Homo sapiens) (UniProt Q9Y336). In words: Hs-Siglec9 ALPHAscreen SOP 20170721. The note with it: 10 µM.
Chain of Sialic acid-binding Ig-like lectin 9 (Homo sapiens) (Q9Y336 whole entry): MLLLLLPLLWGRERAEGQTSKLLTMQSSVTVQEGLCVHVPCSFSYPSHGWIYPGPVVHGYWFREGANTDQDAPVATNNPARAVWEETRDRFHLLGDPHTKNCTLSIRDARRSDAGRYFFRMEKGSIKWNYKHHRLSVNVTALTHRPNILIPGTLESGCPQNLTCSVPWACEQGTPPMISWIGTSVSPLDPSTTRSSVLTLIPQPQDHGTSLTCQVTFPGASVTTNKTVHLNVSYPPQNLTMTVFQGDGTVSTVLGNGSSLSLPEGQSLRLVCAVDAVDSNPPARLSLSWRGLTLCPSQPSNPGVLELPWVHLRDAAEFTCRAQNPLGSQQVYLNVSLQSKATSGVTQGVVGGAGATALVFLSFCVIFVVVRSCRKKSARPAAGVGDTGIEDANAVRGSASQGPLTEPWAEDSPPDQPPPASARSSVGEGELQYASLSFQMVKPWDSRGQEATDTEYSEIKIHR
For test [5], the system named is Trypanosoma cruzi. In words: Trypanosoma cruzi phosphomannomutase and mannose-1-phosphate guanylyltransferase assay. The note with it: 10 µM. Type of test: functional.
Test [6] has as its target T2, Arginase-2, mitochondrial (Homo sapiens) (UniProt P78540).
T2 sequence (whole entry): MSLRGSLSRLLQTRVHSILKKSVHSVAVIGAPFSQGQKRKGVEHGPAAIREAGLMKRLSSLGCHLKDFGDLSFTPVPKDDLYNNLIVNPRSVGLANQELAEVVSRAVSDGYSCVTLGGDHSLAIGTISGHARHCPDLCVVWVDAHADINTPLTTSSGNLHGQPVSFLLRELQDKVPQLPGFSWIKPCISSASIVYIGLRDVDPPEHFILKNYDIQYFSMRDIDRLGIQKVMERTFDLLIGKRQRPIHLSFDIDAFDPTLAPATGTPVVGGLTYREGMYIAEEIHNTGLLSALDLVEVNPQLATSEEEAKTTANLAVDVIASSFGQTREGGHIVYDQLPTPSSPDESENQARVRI
Put plainly: in vitro enzyme assay to detect the production of urea directly proportional to the activity of Arginase II. Note: in the data most compounds retested in dose-response had high values. Type of test: functional. The note with it: 33.3 µM.

In test [7] the target is T3, Proteasome subunit beta (Trypanosoma cruzi) (UniProt O96673).
T3 sequence (whole entry): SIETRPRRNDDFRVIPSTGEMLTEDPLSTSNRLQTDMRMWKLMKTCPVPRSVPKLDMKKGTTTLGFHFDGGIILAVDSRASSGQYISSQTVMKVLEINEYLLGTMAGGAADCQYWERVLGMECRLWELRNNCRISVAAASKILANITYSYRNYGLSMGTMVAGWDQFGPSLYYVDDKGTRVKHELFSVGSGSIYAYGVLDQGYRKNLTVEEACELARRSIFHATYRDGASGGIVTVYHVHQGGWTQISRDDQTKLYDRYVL
Put plainly: Trypanosoma cruzi proteasome chymotrypsin-like activity (TcProtChymo) assay. Note: in the data most compounds retested in dose-response had high values. The test is classed as functional. To be noted: 9.37 µM.

For test [8], the species on record is Homo sapiens. Put plainly: To identify inhibition of the IFN signalling (Jak-Stat) pathway via expression of an eGFP reporter gene under the control of an IFN-stimulated response element (ISRE) containing MxA promoter. Type of test: functional. The note with it: 30 µM.
Test [9] addresses T4, Tyrosyl-tRNA synthetase, putative (Trypanosoma cruzi (strain CL Brener)) (UniProt Q4DSP6).
T4 sequence (whole entry): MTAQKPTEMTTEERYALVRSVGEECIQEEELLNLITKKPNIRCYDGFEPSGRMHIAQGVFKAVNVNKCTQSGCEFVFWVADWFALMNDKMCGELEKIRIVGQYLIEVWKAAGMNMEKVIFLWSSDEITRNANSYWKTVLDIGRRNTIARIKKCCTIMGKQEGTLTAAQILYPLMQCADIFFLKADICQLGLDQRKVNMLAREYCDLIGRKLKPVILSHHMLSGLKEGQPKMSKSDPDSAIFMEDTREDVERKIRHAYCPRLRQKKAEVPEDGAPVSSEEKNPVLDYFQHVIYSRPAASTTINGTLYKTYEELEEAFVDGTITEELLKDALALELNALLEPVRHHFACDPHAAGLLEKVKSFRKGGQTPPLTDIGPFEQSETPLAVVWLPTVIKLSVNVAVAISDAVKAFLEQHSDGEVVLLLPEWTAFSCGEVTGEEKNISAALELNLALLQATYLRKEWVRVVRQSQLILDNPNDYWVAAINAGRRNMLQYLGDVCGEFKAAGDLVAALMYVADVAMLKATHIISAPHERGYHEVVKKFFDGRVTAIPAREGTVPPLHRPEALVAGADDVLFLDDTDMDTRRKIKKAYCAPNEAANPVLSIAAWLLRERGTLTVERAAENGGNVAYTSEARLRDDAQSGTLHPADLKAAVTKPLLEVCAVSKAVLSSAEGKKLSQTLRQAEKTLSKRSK
Put plainly: Trypanosoma cruzi tyrosyl tRNA synthetase (TcYRS) _High Tyrosine SOP. Note: in the data most compounds retested in dose-response had high values. To be noted: 30 µM. Type of test: functional.

The target of test [10] is T4, Tyrosyl-tRNA synthetase, putative (Trypanosoma cruzi (strain CL Brener)). In words: Trypanosoma cruzi tyrosyl tRNA synthetase (TcYRS) SOP. The test is classed as functional. To be noted: 30 µM.
For test [11], the target named is Chromo domain-containing protein 1 (Saccharomyces cerevisiae (strain ATCC 204508 / S288c) (Baker's yeast)) (UniProt P32657). In words: ScCHD-1 Enzyme Inhibition Assay. Note: in the data most compounds retested in dose-response had high values. The test is classed as functional. The note with it: 30 µM.
Chain of Chromo domain-containing protein 1 (Saccharomyces cerevisiae (strain ATCC 204508 / S288c) (Baker's yeast)) (P32657 whole entry, the tested form may be a part): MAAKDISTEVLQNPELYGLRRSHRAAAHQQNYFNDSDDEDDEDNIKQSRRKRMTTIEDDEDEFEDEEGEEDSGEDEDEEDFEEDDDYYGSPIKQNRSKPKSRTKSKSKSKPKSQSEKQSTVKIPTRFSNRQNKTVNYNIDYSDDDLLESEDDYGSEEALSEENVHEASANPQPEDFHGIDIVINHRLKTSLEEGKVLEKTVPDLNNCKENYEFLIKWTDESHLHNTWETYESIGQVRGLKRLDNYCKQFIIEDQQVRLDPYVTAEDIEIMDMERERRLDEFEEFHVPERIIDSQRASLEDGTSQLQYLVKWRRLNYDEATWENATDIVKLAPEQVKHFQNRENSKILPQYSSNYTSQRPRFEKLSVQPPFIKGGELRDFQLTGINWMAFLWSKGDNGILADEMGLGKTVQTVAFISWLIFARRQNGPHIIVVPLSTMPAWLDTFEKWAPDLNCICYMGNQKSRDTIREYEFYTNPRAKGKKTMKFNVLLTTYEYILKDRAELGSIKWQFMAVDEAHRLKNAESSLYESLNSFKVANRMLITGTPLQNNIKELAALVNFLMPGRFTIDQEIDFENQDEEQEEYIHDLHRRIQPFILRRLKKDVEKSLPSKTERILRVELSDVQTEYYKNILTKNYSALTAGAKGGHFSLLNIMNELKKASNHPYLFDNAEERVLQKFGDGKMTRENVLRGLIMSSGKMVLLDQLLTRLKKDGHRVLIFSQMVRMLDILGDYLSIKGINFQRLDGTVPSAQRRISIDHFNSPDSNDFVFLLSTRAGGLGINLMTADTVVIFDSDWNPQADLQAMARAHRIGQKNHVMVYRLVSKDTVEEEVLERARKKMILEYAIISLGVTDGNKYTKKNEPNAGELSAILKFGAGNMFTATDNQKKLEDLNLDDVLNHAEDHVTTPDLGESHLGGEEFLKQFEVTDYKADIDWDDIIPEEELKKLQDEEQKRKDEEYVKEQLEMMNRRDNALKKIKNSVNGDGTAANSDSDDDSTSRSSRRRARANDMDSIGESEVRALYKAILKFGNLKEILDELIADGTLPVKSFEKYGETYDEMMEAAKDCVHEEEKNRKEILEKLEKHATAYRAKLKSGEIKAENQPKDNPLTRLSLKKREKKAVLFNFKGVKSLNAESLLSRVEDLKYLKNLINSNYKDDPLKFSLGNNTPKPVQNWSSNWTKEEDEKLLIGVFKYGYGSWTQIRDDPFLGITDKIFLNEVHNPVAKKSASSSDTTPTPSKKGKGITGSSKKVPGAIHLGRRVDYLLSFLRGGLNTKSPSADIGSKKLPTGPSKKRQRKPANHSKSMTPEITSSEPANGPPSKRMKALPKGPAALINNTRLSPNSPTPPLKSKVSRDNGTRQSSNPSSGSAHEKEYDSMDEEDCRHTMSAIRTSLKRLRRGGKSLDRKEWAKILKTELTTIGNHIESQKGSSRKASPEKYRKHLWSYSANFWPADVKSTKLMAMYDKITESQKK

For `COc1cc(CN(C)C(=O)NCCC2CCCO2)ccc1SC` (stereo unspecified), the Percent Effect in test [1] is -3%; in test [2], 8.11%; in test [3], -5.1%; in test [4], 2.6%; in [5] it was 0.781%; in [6] it was 0.833%. Further, the Percent Effect in test [7] was 10.1%; in test [8], -25.6%; in test [9], -13.9%; in test [10] it was 3.66%; in test [11], -5.8%.
`CCn1nc2c(cc1=O)CN(Cc1nc3ccccc3c(=O)[nH]1)CC2`: the Percent Effect is -5.88% in test [1]; 5.48% in [2]; -24.8% in [3]; -1.63% in test [4]; -1.57% in test [5]; -1.36% in [6]. The Percent Effect in test [7] is 18.3%; in [8], 10.3%; in [9], 6.45%; in test [10], 10%; in test [11], -4.67%.
As to `NC(=O)C(CNC(=O)Cc1ccc(F)cc1)Cc1ccc(F)cc1` (stereo unspecified), the Percent Effect was -4.48% in [1]; 2.63% in [2]; -46.9% in test [3]; -3.44% in [4]; -4.19% in [5]; 0% in test [6]. For the same compound, the Percent Effect in [7] was 11.4%; in [8] it was 19.6%; in test [9], 0%; in test [10] it was 0%; in test [11], -3.68%.
With `Cc1cc(-c2cnc(NC3CC3)nc2-c2ccc(C)o2)on1`, the Percent Effect in [1] is -1.85%; in test [2], 13.3%; in test [3], 55.8%; in test [4], 7.93%; in test [5], 3.54%; in test [6], -0.233%. Moreover, the Percent Effect in test [7] was 2.56%; in test [8], 20.4%; in test [9], 2.13%; in test [10] it was 14.1%; in [11] it was -7.02%.
Take `O=C(c1cccn1Cc1cccs1)N1CCCC1Cn1cccn1` (stereo unspecified): the Percent Effect in test [1] is -1.97%; in test [2] it was -23.7%; in [3], -2.11%; in test [4], 10.5%; in [5] it was 8.68%; in test [6] it was -4.68%. Further, the Percent Effect in [7] was 8.38%; in [8], -4.07%; in test [9] it was 0.493%; in [10] it was 6.17%; in test [11] it was 3.37%.
In the case of `CC(C)c1nccn1-c1cccc(C2CCN(C)CC2)n1`, the Percent Effect is -4.43% in test [1]; 9.46% in test [2]; 4.91% in test [3]; -4.03% in test [4]; 4.54% in test [5]; -5.8% in test [6]. In addition, the Percent Effect in test [7] is 14.2%; in [8], 0.127%; in test [9], 1.07%; in test [10] it was 6.49%; in test [11], -24.6%.
In the case of `Cc1nc(N2CCN(C(=O)c3ccccc3)CC2)c2c(n1)c(C)nn2C`, the Percent Effect in test [1] is -0.87%; in test [2] it was 12%; in test [3], 3.25%; in test [4], 0%; in [5] it was -0.393%; in [6] it was -12.8%. Further, the Percent Effect in test [7] is 12.9%; in test [8], 25.6%; in [9] it was 6.35%; in test [10], 10.3%; in test [11], -10.1%.
`CC(C)NC(=O)[C@@H]1C[C@H](N)CN1C(=O)c1cc2c([nH]c1=O)CCCC2`: the Percent Effect in test [1] is -2.48%; in test [2] it was 6.94%; in test [3] it was -2.43%; in test [4], -9.13%; in test [5] it was -1.46%; in [6] it was 1.77%. In addition, the Percent Effect in [7] was 17.7%; in test [8], 3.48%; in [9], 4.21%; in [10], 7.69%; in [11], -3.08%.
On to `CN(CC(=O)N1CCCC1c1cnn(C)c1)c1ccc(Cl)cn1` (stereo unspecified), for which the Percent Effect in [1] was -8.15%; in test [2] it was 7.89%; in test [3], -2.82%; in test [4], -3.87%; in test [5] it was -7.56%; in test [6] it was 2.52%. Besides, the Percent Effect amounted to 7.19% in test [7]; 6.79% in [8]; 2.46% in [9]; 6.17% in test [10]; 0.471% in test [11].
As to `O=C(COc1coc(CN2CCOCC2)cc1=O)c1ccc(Cl)cc1`, the Percent Effect in test [1] is -3.55%; in [2] it was 2.63%; in test [3], 5.88%; in [4], 11%; in [5], -2.04%; in test [6], -11.8%. Besides, the Percent Effect in [7] was 12%; in test [8], 20.8%; in [9] it was -1.06%; in test [10] it was 0%; in test [11], -0.42%.
On to `Cc1ccc(-c2cc(CNC(=O)N3CCC(CO)CC3)on2)cc1`, for which the Percent Effect in test [1] was -2.94%; in test [2] it was 21.6%; in test [3] it was 1.9%; in test [4], -3.05%; in test [5] it was -4.74%; in test [6], -0.185%. Besides, the Percent Effect in [7] is 14.9%; in test [8], 14%; in [9], 6.93%; in test [10] it was 13.4%; in test [11], -4.09%.
